For 40 compounds, outcome and activity, negative = cytotoxicity results are on record in PubChem BioAssay (Tox21).

Results filed as inconclusive are left out. A number with no mark means an inactive call. Calls of active or inactive are those of the source. Calls follow the shape of the dose curve; as a rule, active = well fitted cell-killing curve with a large enough effect in the repeat runs; inconclusive = weak or mixed curves, or effect the other way; inactive = no such curve, though single readings can be large or run the other way.
% is scaled to controls: 0 for no effect and ±100 for the full control effect.

The nature of this experiment: qHTS assay to identify small molecule antagonists of the retinoid-related orphan receptor gamma (ROR-gamma) signaling pathway - cell viability counter screen (AID 1159520). Also: nearly all actives have a fitted effect of over 50% in size. As to conditions: Tet-on RORgamma CHO cells viability, ATP luminescence, 16 h; series mostly up to 92.4 µM. An excerpt:
U.S. Tox21 Program National Center for Advancing Translational Sciences [NCATS] NIH Chemical Genomics Center [NCGC] U.S. Environmental Protection Agency [EPA] National Institutes of Environmental Health Sciences [NIEHS] National Toxicology Program [NTP] U.S. Food and Drug Administration [FDA] Tox21 Assay Overview: Nuclear steroid hormone receptors are involved in many biological processes including inflammatory responses, cell proliferation, and apoptosis. Environmental factors or compounds disrupting these nuclear receptor pathways and gene expression may promote susceptibility to immunotoxicants and autoimmune diseases. One important group of these expression factors are the retinoid-related orphan receptors. To assess compounds that may interfere with the retinoid-related orphan receptor gamma (ROR-gamma) transcription factor, a cell-based luciferase assay was used. The CHO cell-based assay utilizes a TET-inducible ROR expression factor and ROR response element-LUC reporter gene. Reporter gene activity was induced using Doxycycline Hyclate and measured after 16 hr incubation. Tet-on ROR gamma CHO cells were used to screen against the Tox21 10K compound library for cytotoxicity by measuring the viability of the cells based on the quantitation of the ATP.
Tox21 Assay Protocol Summary: Tet-on ROR gamma CHO cells were dispensed at 1,000 cells in 4 uL of culture medium per well into white wall/solid bottom 1536-well plates using a Multidrop Combi (Thermo Scientific, Waltham, MA) dispenser. Following incubation at 37 C and 5% CO2 for 4 hr, 23 nL of compounds dissolved in DMSO, positive controls or DMSO only were transferred by a Pintool station (Kalypsys, San Diego, CA) and after 2 hr incubation at 37 C, one ul of 1 uM (final concentration) of Doxycycline Hyclate was added to all the wells by using a Flying Reagent Dispenser (FRD) (Aurora Discovery, San Diego, CA). After 16 hr incubation at 37 C and 5% CO2, 5 uL of CellTiter-Glo reagent (Promega Corporation, Madison, WI) was added to each assay plate using FRD. After 30 min incubation at room temperature, luminescence was quantified on a ViewLux plate reader (Perkin Elmer, Waltham, MA).
For orientation: qHTS replaces the single test concentration by a dilution series.
On to `O=C(O)CC(C(=O)O)S(=O)(=O)O` (stereo not given), for which the compound was classed as inactive.
`CC[C@H]1OC(=O)[C@H](C)[C@@H](O[C@H]2C[C@@](C)(OC)[C@@H](O)[C@H](C)O2)[C@H](C)[C@@H](O[C@@H]2O[C@H](C)C[C@H](N(C)C)[C@H]2O)[C@](C)(OC)C[C@@H](C)C(=O)[C@H](C)[C@@H](O)[C@]1(C)O`: the compound was classed as inactive.
On to `CC(=O)Oc1cccc(C)c1`, for which the compound was called inactive.
As for `O=C(CO)[C@@H](O)[C@H](O)[C@@H](O)CO`, the call was inactive.
On the same count and under the same terms, next, `CCC(C(=O)NC(=O)NC(C)=O)c1ccccc1` (stereo not given): “inactive”; `CC[N+](CC)(CC)CCOc1cccc(OCC[N+](CC)(CC)CC)c1OCC[N+](CC)(CC)CC`: “inactive”.
Regarding `CC(C)[C@H]1CC[C@@H](C)CC1=O`, the result was inactive.
As for `CC1=NN(c2cccc(S(=O)(=O)O)c2)C(=O)C1`, the compound was classed as inactive.
The same measure, in the same setting: next, `Cc1onc(-c2c(Cl)cccc2Cl)c1C(=O)Cl`: “inactive”; `CCCCCC(=O)OCCc1ccccc1`: “inactive”.
Regarding `CC(C)(C)c1ccc(-c2ccc(C(C)(C)C)cc2)cc1`, the result was inactive.
As for `CC(C)C[C@@H](N)C(=O)O`, the activity, negative = cytotoxicity is 3.47% [at 19 µM].
For the compound `COCCOC[C@H](CC1(C(=O)NC2CCC(C(=O)O)CC2)CCCC1)C(=O)Oc1ccc2c(c1)CCC2` (stereo not given in full), the compound was classed as inactive.
With `CCCn1cc[n+](C)c1C`, the compound was called inactive.
`O=S(=O)(O)c1cccc2c(S(=O)(=O)O)cccc12`: the compound was called inactive.
Same read-out and setting: as for `C=C[Si](OC(C)=O)(OC(C)=O)OC(C)=O`, the entry is “inactive”.
Still for that read-out and setting: next, `C=C(C)C(=O)OCC(O)CO` (stereo not given): “inactive”; `Nc1ccn([C@@H]2O[C@H](CO)[C@@H](O)[C@@H]2O)c(=O)n1`: “inactive”.
As to `CCOc1ccc2nc(S(N)(=O)=O)sc2c1`, the compound was classed as inactive.
Regarding `CCOC(=O)COC(=O)c1ccccc1C(=O)OCC`, the compound was classed as inactive.
Turning to `COc1cc(-c2ccc(=O)[nH]n2)ccc1OC(F)F`, the result was inactive.
The same measure, in the same setting: as for `CC(COc1ccccc1)NN` (stereo not given), the entry is “inactive”.
Take `CC(C)(C)C(=O)c1ccccc1`: the outcome was inactive.
The same measure, in the same setting: as for `C[C@@H]1CCC[C@H](C)N1`, the entry is “inactive”; as for `CCOc1ccccc1OCC`, “inactive”.
With `COCCOCC(OC)OC`, the compound was called inactive.
Regarding `CC(=O)NC(=O)c1ccccc1O`, the result was inactive.
For the compound `[K+]`, the compound was called inactive.
Turning to `C=C(C)C(=O)OCC1CCCO1` (stereo not given), the compound was classed as inactive.
On the same count and under the same terms, as for `Cc1ccnc(NS(=O)(=O)c2ccc(N)cc2)n1`, the entry is “inactive”; as for `CCOC(=O)c1cnc2c(cnn2CC)c1NN=C(C)C`, “inactive”.
For the compound `CN1CC(=O)N/C1=N/C(=O)Nc1cccc(Cl)c1`, the result was inactive.
As to `CC(C)CCCO`, the compound was classed as inactive.
Consider `CN1C(C)(C)CC(O)CC1(C)C`, for which the compound was called inactive.
Take `Nc1ccn([C@@H]2O[C@H](CO)[C@@H](O)C2O)c(=O)n1` (stereo not given in full): the call was inactive.
As for `O=S(=O)(O)c1cc(O)c(O)c(S(=O)(=O)O)c1`, the result was inactive.
As to `Nc1c2c(nc3c1CCC3)CCCC2`, the result was inactive.
For the compound `CC[N+](C)(CC)CCOC(=O)C1c2ccccc2Oc2ccccc21`, the call was inactive.
Turning to `O=C(O)CCSCCC(=O)O`, the outcome was inactive.
Regarding `CC(C)COC(=O)c1ccc(N)cc1`, the call was inactive.
